# SRC3 TRFRET art – TR-FRET detection interference compounds, artefact control for PPARgamma SRC-3 recruitment agonists, biochemical, TR-FRET ratio | TR-FRET artefact counter-screen, PPARgamma/SRC-3 format; hits give high values | TR-FRET ratio at 8 µM | hit rate 0.39% among 99,000 | AID 1048, 2008
# SRC1 TRFRET art – TR-FRET detection interference compounds, primary screen, artefact control for PPARgamma SRC-1 recruitment agonists, biochemical, TR-FRET emission ratio; TR-FRET detection artefact counter-screen; hits give high values; TR-FRET ratio at 8 µM; hit rate 0.34% among 99,000; AID 1051, 2008; in the data active = TR-FRET ratio above about 2300
# PPARg SRC-2 ag – agonists of PPARg-SRC-2 recruitment, primary screen, biochemical, HTS; Peroxisome proliferator-activated receptor gamma (Homo sapiens), P37231; PPARgamma LBD-SRC-2 recruitment; activation, % at 8 µM; hit rate 0.34% among 200,000; AID 1032, 2008; in the data active = activation above about 22%
# Target sequence (P37231 whole entry, looked up, the tested form may be a part): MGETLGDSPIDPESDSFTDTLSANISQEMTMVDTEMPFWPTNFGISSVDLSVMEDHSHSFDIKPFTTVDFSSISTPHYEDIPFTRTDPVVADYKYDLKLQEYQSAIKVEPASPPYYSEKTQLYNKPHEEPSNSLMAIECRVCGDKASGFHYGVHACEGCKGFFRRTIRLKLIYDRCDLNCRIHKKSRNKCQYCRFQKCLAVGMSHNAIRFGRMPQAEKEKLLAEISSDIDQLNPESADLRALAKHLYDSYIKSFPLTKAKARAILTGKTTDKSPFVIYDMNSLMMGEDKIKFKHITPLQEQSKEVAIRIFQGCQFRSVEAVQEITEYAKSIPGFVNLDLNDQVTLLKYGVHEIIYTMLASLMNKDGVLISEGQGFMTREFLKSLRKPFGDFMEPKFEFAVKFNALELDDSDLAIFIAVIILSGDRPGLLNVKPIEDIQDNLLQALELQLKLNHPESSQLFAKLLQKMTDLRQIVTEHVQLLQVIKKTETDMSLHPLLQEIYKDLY
# PPARg SRC3 recr – PPARgamma agonists recruiting SRC-3 coactivator, primary screen, biochemical; biochemical PPARgamma/SRC-3 coactivator recruitment assay; activation, % at 8 µM; hit rate 0.26% among 200,000; in the data active = activation above about 23%
# SRC2 TRFRET art – TR-FRET signal artefacts, primary screen, artefact control for PPARgamma SRC-2 agonist project, biochemical. TR-FRET artefact counter-screen; hits give high values. TR-FRET ratio at 8 µM. hit rate 0.4% among 200,000. AID 1049, 2008
# PPARg SRC-1 ag – PPARgamma agonists recruiting SRC-1 coactivator, primary screen, biochemical; activation, % at 8 µM; AID 631, 2007; Peroxisome proliferator-activated receptor gamma (Homo sapiens), P37231; PPARgamma-SRC-1 coactivator recruitment biochemical assay; hit rate 0.41% among 200,000; in the data active = activation above about 19%
# Numbers stand for hits; 0 = inactive; - = no result given. Shown are actives, neighbours in structure and some others; about 0.9% of the full set was active somewhere. Rule as the data show it, unless noted: active = TR-FRET ratio above about 2000; inactive = the rest.
SMILES,SRC3 TRFRET art,SRC1 TRFRET art,PPARg SRC-2 ag,PPARg SRC3 recr,SRC2 TRFRET art,PPARg SRC-1 ag
CC(=O)C1=C(O)C(=O)N(CCc2c[nH]c3ccccc23)C1c1cccc(O)c1 (stereo not drawn),-,-,0,0,0,0
CC(C)(C)NC(=O)CSc1nnc(-c2ccco2)n1Cc1ccco1,0,0,0,0,2029,0
Cc1cccc(N2CCN(C(=S)c3ccc(-c4ccccc4[N+](=O)[O-])o3)CC2)c1,0,0,0,0,0,0
Cn1c(=O)c2c(nc(SCC(=O)NCc3ccco3)n2C)n(C)c1=O,-,-,0,0,0,0
Oc1ccc(C2Nc3cccc4cccc(c34)N2)c(O)c1,-,-,0,31,0,30
CSc1cc(-c2ccc(Cl)cc2)n(Cc2ccccc2)c(=O)c1C#N,-,-,0,42.9,0,0
FC(F)Oc1ccc(NC(=S)NCC2COc3ccccc3O2)cc1 (stereo not drawn),0,0,0,0,0,0
Fc1ccc2nc(Nc3nc4cc5c(cc4s3)OCCO5)sc2c1,2582,0,0,0,2038,0
COc1cc(OC)cc(C(=O)N=c2sc3ccccc3n2C)c1,0,0,0,0,0,0
COc1ccc(Cn2c(-c3ccc(C)cc3)nc3c(c(=O)c4ccccc4n3C)c2=O)cc1,0,0,29.1,0,2131,0
O=C(NCc1n[nH]c(=S)n1-c1ccc(Br)cc1)c1ccc(S(=O)(=O)N2CCOCC2)cc1,0,0,22.3,0,0,0
O=C(Cc1ccc(F)cc1)Oc1ccc(C(=S)N2CCCC2)cc1,0,0,0,0,0,0
O=C(Cc1sc(-c2ccccc2Cl)nc1-c1ccccc1)Nc1ccccc1,-,-,0,0,0,75
Cc1ccc(/C=N/N2CCN(c3ccc(Cl)cc3)CC2)o1,-,-,0,0,0,0
COc1ccc(C(=O)NCCSc2ccccc2)cc1,0,0,0,0,0,0
Cc1ncc(CN2CCC(CO)(CCc3ccccc3)CC2)s1,0,0,0,0,0,0
O=C(COC(=O)c1ccccc1NC(=O)c1ccco1)NC1CC1,0,0,0,0,2060,0
O=C(Nc1cccc2ccccc12)c1cn(-c2ccccc2)nc1-c1cccs1,-,-,0,0,2231,0
Cc1nc2ccccc2nc1OCC(=O)NCC(F)(F)F,0,2331,0,0,0,0
CCOc1ccc2cc(C#N)c(SCC(=O)NC(C)CC)nc2c1 (stereo not drawn),-,-,0,0,0,32.3
COc1ccccc1/C=N/NC(=O)c1ccc(Br)cc1,0,2364,0,0,0,0
CCCn1c(SCC(=O)NCc2ccccc2Cl)n[nH]c1=O,0,0,0,0,0,0
O=C(CSc1nnc2c3ccccc3c3ccccc3c2n1)Nc1ccccc1F,-,-,0,0,0,0
COc1ccc(S(=O)(=O)Nc2c(F)cccc2F)cc1,0,0,22,0,2118,0
COc1ccc(-n2c(=S)[nH]c3c(sc(=S)n3-c3ccccc3)c2=O)c(OC)c1,0,0,0,0,0,0
SMILES,SRC3 TRFRET art,SRC1 TRFRET art,PPARg SRC-2 ag,PPARg SRC3 recr,SRC2 TRFRET art,PPARg SRC-1 ag
O=C(Nc1ccc2nn(-c3ccccc3)nc2c1)c1ccc2c(c1)OCO2,-,-,22,0,0,0
COc1ccccc1-c1cc(-c2ccccc2)nc(SC(C(N)=O)c2ccccc2)c1C#N (stereo not drawn),-,-,0,0,3201,0
CCOC(=O)c1sc2nccc(N(C)C)c2c1N=CN(C)C,-,-,0,27,0,0
CCCCn1c(=S)[nH]c2ccc(N3CCOCC3)cc2c1=O,0,0,0,0,0,0
CC(CNC(=O)CCc1nnc(CCC2CCCCC2)o1)c1ccccc1 (stereo not drawn),0,0,0,0,0,0
CCOC(=O)CSc1nnc(-c2cccs2)n1-c1ccccc1,-,-,0,0,0,0
O=C(c1ccc2ccccc2c1)C1CCCN(C(=O)c2noc3c2CCCC3)C1 (stereo not drawn),0,0,0,0,0,0
CN(C)c1ncc(C2=C(Cl)C(=O)C(N3CCCC3)=C(Cl)C2=O)s1,-,-,0,0,0,26
O=C(CCSCc1ccccc1Cl)NCc1cccs1,0,2618,0,0,0,28
Clc1ccc(-c2ccnc(-n3cccc3)n2)s1,0,0,0,0,0,0
COc1ccc(Cl)cc1NC(=S)NNC(=O)c1cccs1,0,0,0,0,0,0
Cc1cccc2nc(-c3ccccc3)nc(N3CCC(O)(c4ccc(Cl)cc4)CC3)c12,0,0,0,0,2045,0
Cn1cc(SCC(=O)Nc2ccc3c(c2)OCO3)c2ccccc21,-,-,0,0,0,0
Cc1ccc(-n2c(SCC(=O)Nc3cccc(S(=O)(=O)NC4=NCCCCC4)c3)nc3ccccc3c2=O)cc1,2355,0,0,0,2048,0
COCCNC(=O)Cn1nc(C)c([N+](=O)[O-])c1C,0,0,0,0,0,0
O=C(CCCCCn1c(=S)[nH]c2ccc(N3CCOCC3)cc2c1=O)NCc1ccccc1Cl,3063,0,0,0,0,0
CSc1ncccc1C(=O)OCC(=O)c1ccc(Br)s1,3227,2355,0,0,0,0
C/C(N)=C(/C#N)C(=O)CSc1cc(C)c2ccccc2n1,0,0,0,0,0,0
Cc1ccc([N+](=O)[O-])cc1N,0,0,0,0,0,0
COc1ccc(Br)cc1CNC(=O)CCNC(=O)Cn1ccc2ccccc2c1=O,0,0,0,0,0,0
O=C(C(=O)N1CCN(c2cccc(Cl)c2)CC1)c1c[nH]c2ccccc12,0,0,0,0,0,0
Cc1ccc2c(c1)sc(=NC(=O)c1cccs1)n2C,3246,2965,0,0,0,0
CCOC(=O)c1c(C)[nH]c(C)c1C(=O)CSc1nc2ccccc2c(=O)n1-c1ccc(CC)cc1,0,0,0,0,0,0

# Bioassay records: PubChem BioAssay, The Scripps Research Institute Molecular Screening Center
